From paper PMC4336329 (PLoS ONE, 2015)
Hit rate of the full screen: of about 310,000 compounds, about 14,000 (4.5%) showed an effect of 50% or more. Effects have a minus sign here. The list comes from a sample in which strong results are over-represented; it also holds similar structures and randomly drawn compounds.

Target: human ether-à-go-go-related gene (hERG) potassium channel (human, UniProt Q12809)
Test: primary screen, population patch clamp on CHO cells stably expressing hERG; higher = less effect of the substance
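Also: peak tail current of the secondary pulse compared with the same well before compound.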

Chain of human ether-à-go-go-related gene (hERG) potassium channel (Q12809 whole entry, looked up): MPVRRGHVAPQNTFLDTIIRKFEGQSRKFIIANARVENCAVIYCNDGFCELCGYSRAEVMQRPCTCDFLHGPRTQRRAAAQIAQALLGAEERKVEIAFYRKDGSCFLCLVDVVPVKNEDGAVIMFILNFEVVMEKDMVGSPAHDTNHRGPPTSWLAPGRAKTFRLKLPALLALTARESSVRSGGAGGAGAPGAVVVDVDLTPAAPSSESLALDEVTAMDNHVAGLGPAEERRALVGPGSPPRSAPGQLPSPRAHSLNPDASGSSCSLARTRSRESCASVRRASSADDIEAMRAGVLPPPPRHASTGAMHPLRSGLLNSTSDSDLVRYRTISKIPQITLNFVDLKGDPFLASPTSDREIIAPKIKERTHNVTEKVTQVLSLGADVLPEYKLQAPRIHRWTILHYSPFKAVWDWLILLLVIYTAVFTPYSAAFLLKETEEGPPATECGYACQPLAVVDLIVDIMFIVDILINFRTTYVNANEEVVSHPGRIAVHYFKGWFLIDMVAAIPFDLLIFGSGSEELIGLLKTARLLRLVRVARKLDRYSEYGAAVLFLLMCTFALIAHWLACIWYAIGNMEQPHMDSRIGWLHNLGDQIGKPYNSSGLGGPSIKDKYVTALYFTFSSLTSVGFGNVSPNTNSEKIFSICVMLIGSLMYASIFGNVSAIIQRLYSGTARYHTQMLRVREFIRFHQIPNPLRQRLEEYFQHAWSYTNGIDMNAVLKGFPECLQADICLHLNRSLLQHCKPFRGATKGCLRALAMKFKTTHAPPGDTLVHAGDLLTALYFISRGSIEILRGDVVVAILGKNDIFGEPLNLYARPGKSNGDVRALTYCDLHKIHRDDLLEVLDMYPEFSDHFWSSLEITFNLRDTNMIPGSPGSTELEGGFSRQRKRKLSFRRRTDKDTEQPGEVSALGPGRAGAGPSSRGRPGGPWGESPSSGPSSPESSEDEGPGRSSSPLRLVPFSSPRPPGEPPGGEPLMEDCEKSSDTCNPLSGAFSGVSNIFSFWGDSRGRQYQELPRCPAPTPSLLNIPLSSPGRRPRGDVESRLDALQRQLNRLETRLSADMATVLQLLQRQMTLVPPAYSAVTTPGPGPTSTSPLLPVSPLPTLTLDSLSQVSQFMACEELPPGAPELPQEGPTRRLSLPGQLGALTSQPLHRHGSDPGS

| Structure (SMILES) | hERG current change (%, negative = inhibition) at 10uM |
| --- | --- |
| CCn1c(SCc2ccccc2)nnc1C1CCN(S(=O)(=O)c2ccc(OC)cc2)CC1 | -60.8% |
| O=C(NCC(=O)N1CCN(C(=O)c2ccco2)CC1)c1cccc(Cl)c1 | -48.6% |
| COc1cccc(-n2c(CN3CCN(Cc4ccccc4)CC3)nc3ccc([N+](=O)[O-])cc3c2=O)c1 | -52.8% |
| COC(=O)C(NNc1ccc(F)cc1)(NC(=O)c1ccccc1)C(F)(F)F (stereo not shown) | -3.67% |
| CC(=O)c1cccc(NC(=O)COc2ccc(S(=O)(=O)N3CCOCC3)cc2)c1 | -10.1% |
| Cc1ccc(S(=O)(=O)N2c3ccccc3OCC2c2ccccc2)cc1 (stereo not shown) | 23% |
| CCc1nc(Nc2ccccc2)c2oc3ccccc3c2n1.Cl | -5.28% |
| CN(/N=C/c1ccc(N(C)C)cc1)C1=NS(=O)(=O)c2ccccc21 | 20.6% |
| C[C@H](NC(=O)c1ccco1)C(=O)N1CCCC1 | 21.7% |
| Cc1ccn2c(-c3n[nH]c(=S)n3C)c(C)nc2c1 | 19.6% |
| Cc1cccc(N2CCN(Cc3nc(-c4cccc(Cl)c4)oc3C)CC2)n1 | -21% |
| CCOC(=O)N1CCN(CC(=O)Nc2cc(OCC)ccc2OCC)CC1.Cl | -68.1% |
| CC(=O)c1cccc(NC(=O)COC(=O)CCc2ccc(S(=O)(=O)N3CCOCC3)cc2)c1 | 6.05% |
| COc1cccc(/C=C(/C#N)c2ccc(F)cc2)c1OCc1cccc(C(=O)O)c1 | 11.4% |
| Cc1ccccc1CN1CCCC(C(=O)Nc2ccccc2Oc2cccnc2)C1 (stereo not shown) | 0.0346% |
| COCCn1c(=N)c(S(=O)(=O)c2ccc(Br)cc2)cc2c(=O)n3ccccc3nc21 | -44.3% |
| COc1ccccc1N1CCN(CC(=O)NCc2ccc(Cl)cc2)CC1 | -0.607% |
| CN(CC(=O)NC1CCCCC1)S(=O)(=O)c1ccc(Br)s1 | 20.1% |
| C=CCSc1nc2sc3c(c2c(=O)[nH]1)CCC3 | 2.84% |
| Cc1ccc(Oc2ccc(NC(=O)Cn3ccsc3=N)cc2)cc1.Cl | -45.1% |
| COc1cccc(CC2(CO)CCN(Cc3ccc4cccc(F)c4n3)CC2)c1 | -64.4% |
| Cc1ncc(C(=O)O)c(C(=O)O)c1N | 13.4% |

| Structure (SMILES) | hERG current change (%, negative = inhibition) at 10uM |
| --- | --- |
| COc1cc(C)c(Br)cc1S(=O)(=O)NCCCN1CCOCC1 | 9.66% |
| C=C(C)c1cccc(C(C)(C)NC(=O)NCc2ccncc2)c1 | -9.41% |
| Nc1c(N(C(=O)Nc2ccc(Cl)c(Cl)c2)C2CCCC2)c(=O)[nH]c(=O)n1Cc1ccccc1 | 24.7% |
| Cc1ccccc1C(=O)Oc1ccc2ccc(O)cc2c1 | 14.5% |
| O=C(c1ccco1)N1CCN(C(c2ccccc2)c2nnnn2Cc2cccs2)CC1 (stereo not shown) | -38.9% |
| O=C(Nc1cccc(F)c1)N1CCC(n2c(=O)[nH]c3ccccc32)CC1 | -19% |
| O=C(C1CCN(c2nnc(-n3cccc3)s2)CC1)N1CCN(Cc2ccc3c(c2)OCO3)CC1 | -68.2% |
| CCn1nc(C)c(CNC(=O)CC2C(=O)NCCN2CC(C)C)c1C (stereo not shown) | 11.7% |
| Brc1cccc(-c2nnc(SCc3ccon3)n2-c2ccccc2)c1 | -48.9% |
| CCCCc1cc(=O)oc2cc(OCC(=O)NC3CCN(Cc4ccccc4)CC3)ccc12 | -61.1% |
| CCN(CC(=O)Nc1cc(Cl)ccc1-n1cncn1)Cc1nc2ccccc2c(=O)[nH]1 | -60.3% |
| COc1ccc(NC(=O)CN2CCN(CC(=O)Nc3ccc4c(c3)OCO4)CC2)cc1 | -78.1% |
| CCOC(=O)c1c(CS(=O)(=O)c2ccccc2)n(C)c2cc(Br)c(O)cc12 | 5.4% |
| CN(Cc1ccccc1)S(=O)(=O)c1ccc(NS(C)(=O)=O)cc1 | -55.5% |
| COCCNC(=O)Cn1cc2c(n1)CCC(C)C2 (stereo not shown) | 21.2% |
| CCOC(=O)C1C(c2ccc(O)cc2)NC(=O)NC1(O)C(F)(F)F (stereo not shown) | 2.48% |
| N#C/C(=C/c1cccc(O)c1)C(=O)NCc1ccc(Cl)cc1 | 31% |
| COc1ccc(CCNC(=O)c2nc3ncccn3n2)cc1OC | 18.6% |
| O=C(C[n+]1ccccc1)N/N=C/c1ccccc1[N+](=O)[O-].[Cl-] | 40.2% |
| O=c1c2ccccc2nc(/C=C/c2cccc([N+](=O)[O-])c2)n1CCCO | -43% |
| CC(C)(C)c1cc[n+](C2=C([O-])c3ccccc3C(=O)/C2=N\S(=O)(=O)c2cccs2)cc1 | -44% |
